Source: PubChem
PI4K2A inh: PI4K2A (human) kinase inhibition; 0.13% of 420,000 active; purified PI4K2A, ADP-Glo luminescence, 1 h; stronger effect = lower value; activity change, negative = inhibition, % at 76.9 µM; Q9BTU6; in the data active = activity change below about -50%; inconclusive = mostly about -30% to -49%;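 note: -100% = wells without enzyme as full effect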
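Compounds are screened against recombinant PI4K2A using PI as substrate and ATP, the latter dispensed at 300 microM. Reactions run one hour at ambient temperature before ADP-Glo detection; full inhibition defined by wells lacking enzyme.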
LDHA inh: inhibitors of human lactate dehydrogenase A; P00338; purified LDHA, NADH/diaphorase-resazurin fluorescence; stronger effect = lower value; activity change, % (values are at about 110 or 230 µM); 0.15% of 480,000 active; in the data active = activity change below about -30%; inconclusive = mostly about -25% to -30%;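 note: plate controls were DMSO wells for no effect and wells without enzyme for full effect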
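Resorufin fluorescence (ex540/em590), read at 0 and 20 min after diaphorase/resazurin addition, reports the NADH left after a 5 min room-temperature reaction of 2 nM human LDH5 with 0.06 mM NADH and 0.2 mM pyruvate.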
D3 antag: blocks the human D3 dopamine receptor. D3R cells, DiscoveRx beta-arrestin luminescence, antagonist mode; stronger effect = lower value. max response, negative = inhibition, %. 2.5% of 360,000 active. AID 652054; in the data active = max response below about -50%; inconclusive = no clear call, values can overlap the other calls; note: % is set by controls: 0 for no effect and ±100 for the full control effect
Target sequence (P35462 whole entry, looked up): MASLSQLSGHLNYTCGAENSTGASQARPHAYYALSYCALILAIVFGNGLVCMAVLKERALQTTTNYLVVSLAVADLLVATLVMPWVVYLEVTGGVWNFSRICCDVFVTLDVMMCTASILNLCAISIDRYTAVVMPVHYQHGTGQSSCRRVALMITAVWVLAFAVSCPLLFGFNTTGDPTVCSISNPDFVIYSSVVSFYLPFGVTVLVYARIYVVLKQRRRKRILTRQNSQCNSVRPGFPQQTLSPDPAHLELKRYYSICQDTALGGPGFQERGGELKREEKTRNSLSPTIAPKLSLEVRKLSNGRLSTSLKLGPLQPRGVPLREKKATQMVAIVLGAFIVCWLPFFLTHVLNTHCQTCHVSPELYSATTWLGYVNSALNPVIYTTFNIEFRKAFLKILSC
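Cells plated overnight at 1500 cells/well, then exposed to library compounds with dopamine controls for 90 minutes at 37 degrees C. DiscoveRx reagent added for 30–60 minutes at room temperature; luminescence read, quantitative HTS format.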
DRD3 agonist: agonists of human D3 dopamine receptor | P35462 | D3R DiscoveRx beta-arrestin cells, luminescence, 90 min | max activation, % | 0.58% of 410,000 active | AID 652048; in the data active = max activation above about 30%; note: 0% is about no effect
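Cells at 1500/well, incubated overnight, then treated with pinned compounds (dopamine as control) for 90 min at 37 degrees C. DiscoveRx reagent added for 30 - 60 minutes at room temperature; luminescence read.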
PI5P4Ka inh: blocks human PI5P4K alpha kinase activity. P48426. PI5P4Kalpha enzyme, ADP-Glo luminescence, 60 min; stronger effect = lower value. max response, %. 1.2% of 330,000 active. AID 652105; active = max response of -50% or lower; inconclusive = between -30% and -50%; inactive = -30% or higher; note: value at the top dose of about 77 µM; % is set by controls: 0 for no effect and ±100 for the full control effect
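Compounds were pin-transferred onto PI5P4Kalpha and substrate in HEPES pH 7.4 buffer with EGTA, CHAPS and 5% DMSO. ATP (5 microM final) started the reaction, which ran 60 minutes at room temperature before ADP-Glo detection.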
Active calls of the source: *; ? = inconclusive; / = not tested or not shown; ! = not active in a repeat. Compounds with a hit are over-represented: about 3.3% of the library has one in this group of screens.

SMILES | PI4K2A inh | LDHA inh | D3 antag | DRD3 agonist | PI5P4Ka inh
COC(=O)CCCC1=CC2=CC(=O)C(C)(OC(=O)c3cccs3)C(=O)C2=CN1C1CCCC1 (stereo not given) | -3.1 | 1.6 | -9.6 | 10.1 | 0.4
Clc1cccc(/C=N/Nc2nc(Cl)nc3ccccc23)c1 | 2.8 | -2.3 | -60.3* | 0.5 | /
COC(=O)c1ccc(=O)c2nc3/c(=C/O)c(O)cc(=O)c3[nH]c12 | -19.6 | 6.6 | -4.3 | 9.3 | -74.0*
COc1ccccc1Nc1nc2ccccc2nc1NS(=O)(=O)c1ccc(C)cc1 | / | 6.3 | / | / | /
CC[C@@H](C)[C@H](NC(=O)CCn1ccc2ccc(F)cc21)C(=O)O | / | -5.0 | / | / | /
COc1ccccc1N1CCN(CC(=O)Nc2ccc(CN3CCCCC3)cc2)CC1 | -0.9 | -46.1* | -65.5* | -27.0 | /
CC(CN1CCN(Cc2ccccc2)CC1)c1ccccc1 (stereo not given) | 2.3 | -13.4 | 0.0 | -3.6 | -3.7
Nc1nc2n(n1)C(c1cccs1)CC(c1ccccc1)N2 (stereo not given) | -4.4 | -5.9 | -63.9* | 1.6 | 2.3
Cc1onc(-c2ccccc2)c1C(=O)NCCc1ccncc1 | -3.0 | -18.9 | -10.6 | -10.5 | -1.5
O=C(Nc1ccccc1)c1cn2ccccc2n1 | -24.1 | -2.9 | -14.4 | 7.0 | -4.2
C/C=C/Cn1c(NCc2ccccc2)nc2c1c(=O)[nH]c(=O)n2C | / | -0.2 | / | / | /
O=C(Nc1nc2c(s1)CCCC2)c1ccc(Br)s1 | -7.8 | 2.0 | -67.0* | -26.1 | /
CC=CCn1c(SCc2ccccc2)nc2c1c(=O)[nH]c(=O)n2C | -1.7 | -9.6 | -3.8 | 3.4 | -58.4*
CN1CCN(c2nc(-c3ccco3)cc(C(F)(F)F)n2)CC1 | -1.7 | -6.4 | -92.0* | -31.8 | /
CN1CCC(N(C)CC(=O)Nc2ccc3c(c2)OC(F)(F)O3)CC1 | -2.3 | -33.9* | 1.0 | -5.5 | -1.6
O=c1[nH]c(CS(=O)(=O)c2ccccc2)nc2ccccc12 | -17.4 | -9.1 | ? | -3.6 | -16.8
CCOc1ccc(-c2cn3ccccc3n2)cc1 | -52.0* | 1.2 | -18.5 | -7.2 | -24.7
O=C(NCCO)c1ccc(Oc2ccc(C(F)(F)F)cc2[N+](=O)[O-])cc1 | -0.1 | -1.2 | 4.1 | 23.8 | 5.7
O=C(CNC(=O)Cc1ccccc1)NCC(=O)OCC(=O)c1cccc2ccccc12 | 4.3 | -41.1*! | -13.0 | 0.8 | 1.9
CN1CCN(CCOCCOc2ccc(Br)cc2Cl)CC1 | 10.9 | -37.5* | -61.2* | -20.1 | 0.8
O=C(N/N=C/c1ccc(O)c(O)c1)N/N=C/c1ccc(O)c(O)c1 | -8.5 | 12.0 | 2.8 | 20.7 | -69.2*
O=C(Nc1nc2c(s1)CCCC2)C1CCCN1C(=O)c1cccs1 (stereo not given) | -3.1 | -4.7 | -52.7* | -4.7 | -7.5
Cc1cc[n+](C(C)C(=O)c2ccc(Cl)cc2)cc1 (stereo not given) | -0.7 | -3.4 | ? | -13.2 | 1.7
CNC(=O)c1ccc(-c2nc(CN3CCN(C(=O)Nc4cccc(C)c4)CC3)c(C)o2)cc1 | / | 4.6 | / | / | /
O=C(CCN(CCO)Cc1ccccc1)Nc1ccc(Br)cc1 | -2.0 | -9.7 | ? | -44.6 | /
SMILES | PI4K2A inh | LDHA inh | D3 antag | DRD3 agonist | PI5P4Ka inh
COc1cc(/C=N/NC(=O)C2COc3ccccc3O2)ccc1O (stereo not given) | -6.0 | 0.6 | -56.4* | -11.2 | -7.7
Nc1nn(-c2ccccc2)nc1C(=O)OCc1ccccc1 | -3.9 | -0.6 | -64.6* | -13.7 | 10.8
O=C1NC(=S)SC1=Cc1ccccn1 | -3.8 | -12.5 | -2.7 | 5.0 | ?
Cc1ccc(C(O)c2ncc(-c3ccc4ccccc4c3)[nH]2)cc1 (stereo not given) | -0.6 | -5.0 | 0.0 | -15.1 | 5.1
CCC(C)[C@H](NC(=O)OC(C)(C)C)c1nnc(SCC(=O)OC)o1 (stereo not given in full) | / | -0.8 | / | / | /
COCCNc1oc(-c2ccccc2)nc1S(=O)(=O)c1ccc2c(c1)OCCO2 | / | -1.2 | / | / | /
COC(=O)/C=c1\sc2ncnn2c1=O | -13.7 | 1.2 | -68.8* | 3.2 | 1.1
COc1ccnc(Oc2ccccc2)c1C(=O)N/C=N/OCc1ccc(F)cc1Cl | -3.2 | 0.2 | 4.9 | 46.4* | /
COc1ccc(OC)c(NC(=O)CN2CCc3ccccc3C2)c1 | 1.3 | -1.8 | -10.0 | -16.2 | 19.4
Cc1ccc(CN2CCN(Cc3cnn(-c4ccc(F)cc4)c3)CC2CCO)o1 (stereo not given) | 2.3 | 1.3 | ? | -15.8 | 3.6
CC1CC(C)(C)Nc2ccc(OC(=O)c3ccco3)cc21 (stereo not given) | 4.5 | 6.4 | 20.8 | 1.6 | 5.1
O=C(c1ccc(-c2ccccc2)cc1)C1CCCN(Cc2ccncc2)C1 (stereo not given) | 6.4 | -8.8 | -7.5 | -9.0 | 0.0
COc1cc(NC(=O)CCN2CCN(C/C=C/c3ccccc3)CC2)cc(OC)c1 | 0.1 | 2.1 | -58.6* | 2.6 | 0.0
Cc1ccc(OCCCCN2CCC(C)CC2)c(Br)c1 | 7.6 | -14.1 | -95.6* | -25.0 | -1.8
CCC(CC)NC(=O)Nc1ccccc1F | / | 2.3 | / | / | /
O=C(Cc1nnc(NC(=O)c2ccccc2)s1)N/N=C\c1ccc(O)c(O)c1 | -11.0 | 5.1 | 1.4 | 2.3 | -74.5*
COc1ccc2nc(N=Nc3ccc(N(C)C)cc3)sc2c1 | -19.0 | -2.2 | -17.2 | -6.5 | -5.0
CC(C)(C)C1CCc2onc(C(=O)N3CCCCC3)c2C1 (stereo not given) | / | 10.1 | / | / | /
COc1ccc(/C=N\n2nnc3ccccc32)cc1 | -59.0* | -3.8 | 0.0 | -7.5 | -13.0
O=C(OCc1ccccc1)N1CCC2CC1c1cc(N3CCCCC3)ccc12 (stereo not given) | 0.3 | -4.4 | 4.5 | 1.7 | 10.2
O=[N+]([O-])c1ccc(/C=N/N=C/c2ccc([N+](=O)[O-])o2)o1 | -1.4 | 13.5 | -81.0* | -34.8 | -14.1
Cc1cccc(C(=O)NCC(c2cccs2)N2CCOCC2)c1 (stereo not given) | -0.2 | -5.0 | -57.9* | -8.1 | -3.9
CCCCOC(=O)C1C2C=C[C@]3(CN(CCCOC)C(=O)[C@H]13)O2 (stereo not given in full) | -2.0 | -9.7 | -51.4* | -2.6 | -2.1
Cc1nn(-c2ccccc2)c(NC(=O)c2cccs2)c(-c2ccccc2Cl)c1=O | -6.9 | -3.4 | -59.2* | -6.7 | 5.2
Cc1ccc(NC(=O)CCN2CCN(C/C=C/c3ccccc3)CC2)cc1 | -19.8 | 0.0 | -52.9* | -7.1 | -0.6
COc1ccccc1N1CCN(CCCN2C(=O)C3CCCN3C2=O)CC1 (stereo not given) | -3.4 | 1.0 | -82.9* | -12.7 | 9.2
CCn1cc(C(=O)NC(=S)Nc2ccccc2[N+](=O)[O-])cn1 | -8.0 | -0.2 | ? | -15.7 | -22.2
COc1ccc(OC)c(NC(=O)CCN2CCN(c3ccccc3OC)CC2)c1 | 0.8 | -10.2 | -84.5* | -16.6 | -5.5
O=C(NCCN1CCC(n2c(=O)[nH]c3ccccc32)CC1)c1ccccc1 | -2.1 | -5.1 | -113.2* | -12.7 | -5.0
